Epigenetic derep = Quantitative High-Throughput Screen for Regulators of Epigenetic Control; AID 1865, 2009; Potency, µM (series often up to 53.9 µM), usual class: activators; 280,000 tested, 0.2% active; murine LDR cells, GFP reporter derepression, 30 h; note: nearly all actives have a fitted effect of over 60% in size
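Readout is the number of GFP-expressing murine LDR cells, counted by cytometry following washing. Cells were treated with compound for 30 h at 37 C; the stably integrated CMV-GFP locus is normally silent.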
TRHR enhancer-1 = qHTS for Small Molecule Agonists and Allosteric Enhancers of Human TRH Receptor: Primary Screen for Enhancers; Thyrotropin-releasing hormone receptor (Homo sapiens), P34981; TRHR cells, fluo-8 calcium fluorescence, EC20 TRH enhancement; enhancement, % at 2 µM; 360,000 tested, 0.66% active; in the data active = enhancement above about 30%
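TRHR-expressing cells loaded with fluo-8 calcium dye were read kinetically (ex 480/em 530) during compound addition, then stimulated with an EC20 of TRH (10 nM final). Enhancement of the Gq-mediated intracellular calcium response was scored.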
TRHR agonist-1 = qHTS for Small Molecule Agonists and Allosteric Enhancers of Human TRH Receptor: Primary Screen for Agonists. Thyrotropin-releasing hormone receptor (Homo sapiens), P34981. TRHR cells, calcium flux fluo-8, FDSS agonist mode. activation, % at 2 µM. 360,000 tested, 0.18% active; in the data active = activation above about 30%
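TRHR-expressing cells loaded with fluo-8 calcium dye; 23 nL library compound pin-transferred, kinetic FDSS fluorescence (Ex 480/Em 530) recorded about 180 s for agonist-induced calcium release, before a 10 nM TRH EC20 addition for potentiator mode.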
D1 antag = Antagonist of Human D 1 Dopamine Receptor: qHTS. HEK293 TREx D1 cells, calcium flux, dopamine EC80; hits give low values. 360,000 tested, 3.2% active. D(1A) dopamine receptor (Homo sapiens), P21728. activity change, negative = inhibition, % at 10 µM; in the data active = activity change below about -30%
Target sequence (P21728 whole entry, looked up): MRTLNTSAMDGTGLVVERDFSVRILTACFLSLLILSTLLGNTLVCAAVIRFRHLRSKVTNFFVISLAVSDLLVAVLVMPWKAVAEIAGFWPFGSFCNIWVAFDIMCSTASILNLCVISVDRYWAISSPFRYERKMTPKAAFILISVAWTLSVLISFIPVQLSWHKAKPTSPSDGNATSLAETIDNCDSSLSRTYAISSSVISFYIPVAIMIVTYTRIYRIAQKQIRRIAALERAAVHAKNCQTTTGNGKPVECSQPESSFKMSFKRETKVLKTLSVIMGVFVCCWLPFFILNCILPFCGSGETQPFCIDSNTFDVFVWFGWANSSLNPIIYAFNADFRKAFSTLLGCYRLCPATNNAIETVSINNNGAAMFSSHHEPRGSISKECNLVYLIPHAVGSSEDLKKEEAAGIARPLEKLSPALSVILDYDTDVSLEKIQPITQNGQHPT
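Using tetracycline-induced force-coupled D1 Hek293 cells and a calcium dye, signals were followed for 180 s after compound, then for 180 s after EC80 dopamine, to detect inhibitors.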
D1 agonist = Allosteric Agonists of the Human D1 Dopamine Receptor: qHTS; AID 504660, 2011; D(1A) dopamine receptor (Homo sapiens), P21728; HEK293 T-REx D1 cells, calcium flux, agonist mode; activation, % at 2 µM; 360,000 tested, 1% active; in the data active = activation above about 30%
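Tetracycline-induced HEK293 TREx D1 cells, force-coupled to calcium signalling, were dye-loaded with a no-wash calcium kit. Compound was pin-added after a 10 s baseline. Fluorescence was read kinetically at 1 cycle/s for 180 s, with calcium rises flagged as agonism.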
D1 PAM = Potentiators of Human D1 Dopamine Receptor: qHTS; HEK293 TREx D1 cells, calcium flux, dopamine EC20 potentiation; potentiation, % at 10 µM; 360,000 tested, 0.036% active; in the data active = potentiation above about 30%
TRHR enhancer-2 = qHTS for Small Molecule Agonists and Allosteric Enhancers of Human TRH Receptor: Confirmation Screen for Enhancers; activity change, negative = inhibition, % at 46.1 µM; TRH receptor cell assay, enhancer confirmation qHTS; AID 493076, 2011; shares compounds with TRHR enhancer-1; 970 tested, under 10 active;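 note: compound effect scored on response to added TRH at EC20 of 10 nM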
TRHR agonist-2 = qHTS for Small Molecule Agonists and Allosteric Enhancers of Human TRH Receptor: Confirmation Screen for Agonists | shares compounds with TRHR enhancer-1 | TRHR-expressing cells, agonist activation read-out | Potency, µM (top dose mostly 46.1 µM), actives largely listed as activators | 970 tested, 8% active | AID 493078, 2011; note: nearly all actives have a fitted effect of over 75% in size
Large screens that a line does not name were inactive (follow-up assays come after a bar, where shown). Sampled rows, rich in hits. Any-hit rate of the full collection: about 4.6%. Unless noted, calls come from the whole dose curve; as a rule, active = well fitted curve in the direction sought with a large enough effect; inconclusive = small, poorly fitted or top-dose-only effect, or another doubt; inactive = no such curve, though single readings can be large; an effect the other way counts as inactive or inconclusive.

COC(=O)c1cccc(NC(=O)CN2CCc3ccccc3C2)c1	TRHR enhancer-1 71 (no result: Epigenetic derep) | TRHR enhancer-2 inactive | TRHR agonist-2 inactive
COc1cc([N+](=O)[O-])c2nccnc2c1	TRHR enhancer-1 44 | TRHR enhancer-2 inactive | TRHR agonist-2 inactive
CC(C)(C)c1ccc(S(=O)(=O)N2CCC(c3ccncc3)CC2)cc1	none
Cc1noc(/C=C/c2ccco2)c1S(=O)(=O)N1CCC(C(=O)Nc2ccc(F)cc2F)CC1	Epigenetic derep inconclusive
CCOC(=O)c1c(NC(=O)COc2ccc(Cl)cc2Cl)sc2c1CCCCC2	none
Cc1cccc(C(=O)N/N=C/c2cc(Br)c(Br)o2)c1	TRHR enhancer-1 54, D1 antag -59 | TRHR enhancer-2 inactive | TRHR agonist-2 inactive
O=C(Nc1cccc(Cl)c1)Nc1cc(S(=O)(=O)N2CCCCC2)ccc1Cl	none
CC(=O)c1sc(NC(=O)c2c(-c3ccccc3)c(-c3ccccc3)nn(C)c2=O)nc1C	none
COc1ccc(S(=O)(=O)N2CCC(C(=O)NC(C)c3ccccc3)CC2)cc1 (centres undefined)	none
COc1ccc(S(=O)(=O)Nc2cc(S(=O)(=O)c3ccccc3)c(O)c(C)c2C)cc1	none
Cc1ccc(-c2nc3sccn3c2Nc2ccccc2C)cc1	none
COc1cccc(/C=C2\SC(=S)N(C(C)C(=O)NC3C=CS(=O)(=O)C3)C2=O)c1 (centres undefined)	TRHR enhancer-1 50 (no result: Epigenetic derep) | TRHR enhancer-2 inactive | TRHR agonist-2 inactive
COc1ccc(CCNC(=S)Nc2cccc3ccccc23)cc1	none
Clc1ccc(Cn2c(-c3cccnc3Cl)nc3ccccc32)c(Cl)c1	none
CC(C)Nc1ncnc2c1cnn2-c1ccc(Cl)cc1	TRHR enhancer-1 55 | TRHR enhancer-2 inactive | TRHR agonist-2 inactive
O=C(O)C=C1CCN(c2ncc(C(F)(F)F)cc2Cl)CC1	TRHR enhancer-1 43 | TRHR enhancer-2 inactive | TRHR agonist-2 inactive
CCOc1cc(/C=C2/SC(=S)N(CC3CCCO3)C2=O)ccc1O (centres undefined)	TRHR agonist-1 43, D1 agonist 68 | TRHR enhancer-2 inconclusive | TRHR agonist-2 16µM
O=C(/C=C/c1cn(CC(O)CN2CCCCC2)c2ccccc12)c1cccs1 (centres undefined)	TRHR agonist-1 36, D1 agonist 46 | TRHR enhancer-2 inactive | TRHR agonist-2 inconclusive
CCC(=O)NNc1nc2c(F)cccc2s1	none
CCOc1ccc(-c2nonc2NC(=O)c2oc3cc(Br)ccc3c2C)cc1	none
COc1cc(NC(=O)CC(c2ccc(C)cc2)N2Cc3ccccc3C2=O)cc(OC)c1 (centres undefined)	none
COc1ccc(C)cc1S(=O)(=O)N1CCC2(CC1)OCCN2S(=O)(=O)c1cccs1	TRHR enhancer-1 66 (no result: Epigenetic derep) | TRHR enhancer-2 inconclusive | TRHR agonist-2 inactive
Cc1ccc(S(=O)(=O)c2nc(S(=O)(=O)c3ccccc3)sc2NCCCOC(C)C)cc1	none
CC(=O)OCC1OC(Oc2cc(OC(C)=O)c3c(=O)cc(-c4ccc(OC(C)=O)c(OC(C)=O)c4)oc3c2)C(OC(C)=O)C(OC(C)=O)C1OC(C)=O (centres undefined)	none (no result: TRHR enhancer-1, TRHR agonist-1, D1 antag, D1 agonist, D1 PAM)
Cc1ccc(-c2c(C)sc3nc[nH]c(=O)c23)cc1C	TRHR enhancer-1 47, D1 antag -35 (no result: Epigenetic derep) | TRHR enhancer-2 inactive | TRHR agonist-2 inactive
CCCCOc1ccccc1C1C(C(N)=O)=C(C)Nc2nnnn21 (centres undefined)	none
Cc1ccc(C)c(NC(=O)CCc2ccc(C)o2)c1	none (no result: Epigenetic derep)
C=CCc1cc(C=O)cc(OCC)c1OCc1ccc(Cl)cc1	TRHR enhancer-1 45 | TRHR enhancer-2 inactive | TRHR agonist-2 inactive
NS(=O)(=O)c1ccc(NC(=O)CN2CCc3ccccc32)cc1	TRHR enhancer-1 56 | TRHR enhancer-2 inactive | TRHR agonist-2 inactive
CCCn1c(C)nc2c(N3CCOCC3)nc(C)nc21	none (no result: TRHR enhancer-1, TRHR agonist-1, D1 antag, D1 agonist, D1 PAM)
O=C(NCCc1ccc(Cl)cc1)c1cc(-c2ccccn2)nc2ccccc12	TRHR enhancer-1 49 (no result: Epigenetic derep) | TRHR enhancer-2 inactive | TRHR agonist-2 inactive
CC(C)C[C@H](NC(=O)OC(C)(C)C)C(=O)N/N=C/c1ccc2nccnc2c1	TRHR enhancer-1 53 | TRHR enhancer-2 inactive | TRHR agonist-2 inactive
CCCCn1nnnc1SCC(=O)NNC(=O)C1CCCCC1	TRHR enhancer-1 42 | TRHR enhancer-2 inactive | TRHR agonist-2 inactive
CCOC(=O)c1c(NC(=O)Cn2c(C)nc3ccccc32)sc2c1CCC2	TRHR enhancer-1 60 | TRHR enhancer-2 inactive | TRHR agonist-2 inactive
CCN(CC)c1ccc(/C=c2\sc3nc4ccccc4n3c2=O)c(O)c1	Epigenetic derep inconclusive, D1 antag -38, D1 agonist 179 | TRHR enhancer-2 inactive | TRHR agonist-2 21µM
COc1cc(/C=C2/C(=O)NN(c3cccc(C)c3)C2=O)ccc1OC(=O)c1ccco1	TRHR enhancer-1 52 | TRHR enhancer-2 inactive | TRHR agonist-2 inactive
COc1cc(/C=C2\SC(=S)N(NC(=O)c3ccc(O)c(OC)c3)C2=O)ccc1O	TRHR agonist-1 45, D1 agonist 73 (no result: Epigenetic derep) | TRHR enhancer-2 inactive | TRHR agonist-2 inconclusive
COc1ccc(C(CNC(=O)CCNS(=O)(=O)c2ccc(Br)cc2)N2CCCC2)cc1 (centres undefined)	TRHR enhancer-1 48, D1 antag -63, D1 agonist 48 (no result: Epigenetic derep) | TRHR enhancer-2 inactive | TRHR agonist-2 inactive
Nn1c(SCc2cccc3ccccc23)nnc1-c1ccco1	TRHR enhancer-1 50 | TRHR enhancer-2 inactive | TRHR agonist-2 inactive
CCOC(=O)c1cnc(-n2nc(C)cc2C)nc1Nc1ccc(OC)cc1	TRHR enhancer-1 42 | TRHR enhancer-2 inactive | TRHR agonist-2 inconclusive
Cc1cc(/C=N/NC(=O)Cn2c3ccccc3c(=O)c3ccccc32)c(C)n1-c1ccc(Cl)cc1	none
CC(=O)c1ccc(N2CCN(C(=O)c3cccs3)CC2)c(F)c1	none (no result: Epigenetic derep) | TRHR enhancer-2 inactive | TRHR agonist-2 inactive
COC(=O)C1=C(C)NC(=O)C1(NC(=O)c1cc(OC)c(OC)c(OC)c1)C(F)(F)F (centres undefined)	none

High-throughput results: PubChem BioAssay, National Center for Advancing Translational Sciences (NCATS)
